A number with no mark means an inactive call. Results filed as inconclusive are left out. The source made the active and inactive calls. Unless noted, the call rests on the fitted dose curve.

The nature of experiment [1]: Nuclear factor erythroid 2-related factor 2/antioxidant responsive element (Nrf2/ARE) small molecule agonists: qHTS cell viability counter screen in human keratinocytes (AID 1919968; active means well fitted curve in the direction sought with a large enough effect in the repeat runs; an effect the other way counts as inactive or inconclusive; further: nearly all actives have a fitted effect of over 55% in size; further: potency means the concentration at half of the fitted maximal effect). The gist of the method: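 KeratinoSens cells (HaCaT keratinocytes stably carrying an ARE-luciferase reporter) were seeded at 1,500 cells/well and rested 5 h at 37 C/5% CO2. They were then exposed to compounds in DMSO for 23 h. Viability was read by CellTiter-Fluor fluorescence after 1 h.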

The target in experiment [2] is Gonadotropin-releasing hormone receptor (Homo sapiens) (UniProt P30968). The experiment in a line: Human gonadotropin-releasing hormone receptor (GnRHR) small molecule agonists, calcium flux assay in GnRHR-HEK293 cells (AID 1920063). Further: nearly all actives have a fitted effect of over 35% in size. In outline: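 HEK293 cells stably expressing human GnRHR were plated 18 h at 37 °C, loaded with calcium dye 1 h at 37 °C, then given compound in agonist mode; fluorescence (Ex/Em 480/540) read kinetically for 3 min at 1 s intervals.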
Sequence of Gonadotropin-releasing hormone receptor (Homo sapiens) (P30968 whole entry, looked up): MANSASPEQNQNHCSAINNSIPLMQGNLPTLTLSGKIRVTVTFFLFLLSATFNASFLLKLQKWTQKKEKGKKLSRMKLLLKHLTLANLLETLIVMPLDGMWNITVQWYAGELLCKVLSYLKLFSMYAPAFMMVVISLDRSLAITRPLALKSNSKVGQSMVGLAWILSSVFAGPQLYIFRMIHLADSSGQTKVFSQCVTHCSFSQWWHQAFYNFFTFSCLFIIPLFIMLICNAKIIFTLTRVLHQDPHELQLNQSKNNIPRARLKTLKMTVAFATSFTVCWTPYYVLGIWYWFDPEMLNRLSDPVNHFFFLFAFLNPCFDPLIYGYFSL
In general terms: A change in cytosolic calcium serves as a functional read-out for many receptors and channels.

Experiment [3] addresses KiSS-1 receptor (Homo sapiens) (UniProt Q969F8). As to the kind of experiment: Human kisspeptin (KISS1R) small molecule agonists, calcium flux assay in KISS1R-HEK293 cells (AID 1920064; active means well fitted curve in the direction sought with a large enough effect in the repeat runs; an effect the other way counts as inactive or inconclusive). In outline: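 HEK293 cells stably expressing human KISS1R were plated 18 h at 37 °C, loaded with calcium dye for 1 h at 37 °C, then given compound by pin tool. Fluorescence (Ex/Em 480/540) was read kinetically for 3 min.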

Experiment [4] is described as follows: G protein-coupled receptor (GPCR) small molecule agonists, calcium flux assay: HEK293 wild type cell line counter screen (AID 1920065). The gist of the method:
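Cells were plated and cultured 18 h at 37 C/5% CO2, then loaded with calcium dye for 1 h at 37 C. Compounds in DMSO were pin-transferred in agonist mode, and fluorescence (Ex/Em 480/540) was read kinetically for 3 min at 1 s intervals.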

Experiment [5] can be described thus: p53 small molecule agonists, cell-based qHTS assay with human liver microsomes: qHTS cell viability counter screen (AID 1963579). Further: nearly all actives have a fitted effect of over 45% in size. Further: potency means the concentration at half of the fitted maximal effect. In outline:
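Cytotoxicity counter screen: p53RE-bla, 4,000 cells/well; 5 h settle, 37 C/5% CO2; cpd + HLM 0.5 mg/mL + NADPH 0.5 mg/mL (final); 16 h, 37 C; CellTiter-Glo, 30 min RT, luminescence.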
Background: Quantitative high-throughput screening tests each substance at several concentrations.

Experiment [6] can be described thus: p53 small molecule agonists, cell-based qHTS assay with rat liver microsomes: qHTS cell viability counter screen (AID 1963580). Further: nearly all actives have a fitted effect of over 45% in size. The gist of the method: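 In HCT-116 cells carrying a p53 response element-bla reporter, compounds were metabolically activated in situ by rat liver microsomes with NADPH over 16 h. Cell ATP content then served as the cytotoxicity measure.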

Experiment [7] in a line: p53 small molecule agonists, cell-based qHTS assay: qHTS cell viability counter screen (AID 1963581). Further: nearly all actives have a fitted effect of over 45% in size. The gist of the method:
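p53RE-bla HCT-116 cells were exposed to compounds for 16 h at 37 C; after the beta-lactamase FRET read in the same wells, CellTiter-Glo was added and luminescence (intracellular ATP) read after 30 min at room temperature.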

Experiment [8] concerns the target 5-hydroxytryptamine receptor 2A (Homo sapiens) (UniProt P28223). The experiment in a line: 5-hydroxytryptamine receptor 2A (HTR2A) small molecule antagonists, cell-based qHTS assay (AID 1963586). Further: nearly all actives have a fitted effect of over 45% in size. In outline: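 Antagonist-mode intracellular calcium assay: DOI (4 nM) added after 5 min compound pre-incubation at room temperature to dye-loaded HTR2A-CHO cells. Fluorescence followed for 3 min, sampled every second.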

Experiment [9] shares this target. As to the kind of experiment: 5-hydroxytryptamine receptor 2A (HTR2A) small molecule agonists, cell-based qHTS assay (AID 1963587). Further: nearly all actives have a fitted effect of over 30% in size. The gist of the method: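 HTR2A-CHO cells, plated 18 h at 37 C/5% CO2, dye-loaded 1 h at 37 C; compounds in DMSO added by pin tool (agonist mode). Intracellular calcium flux read as kinetic fluorescence on FDSS over 2 min at 1 s intervals.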

The target of experiment [10] is Muscarinic acetylcholine receptor M1 (Homo sapiens) (UniProt P11229). The experiment in a line: Cholinergic receptor muscarinic 1 (CHRM1) small molecule agonists, cell-based qHTS assay (AID 1963589). Further: nearly all actives have a fitted effect of over 35% in size. The gist of the method:
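CHO cells stably expressing human CHRM1, seeded 18 h at 37 C/5% CO2, dye-loaded 1 h at 37 C, then given compound in agonist mode; intracellular calcium fluorescence read kinetically at 1 s intervals. Fifteen concentrations, three independent runs.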

Experiment [11] can be described thus: cAMP Responsive Elements (CRE) small molecule antagonists, cell-based qHTS assay (AID 1963591; active means well fitted inhibition curve with a large enough effect in the signal ratio in the repeat runs, not every such curve was filed as active; the % refers to the signal ratio). The gist of the method:
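CRE-bla HEK293T cells were plated 18 h at 37 °C/5% CO2, pinned with compound in DMSO, then stimulated with NKH477 at 0.25 uM final for 3 h. LiveBLAzer B/G FRET substrate was added and plates incubated 2 h at room temperature.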

The target of experiment [12] is Beta-2 adrenergic receptor (Homo sapiens) (UniProt P07550). As to the kind of experiment: Adrenergic beta2 receptor (ADRB2) small molecule antagonists, cell-based qHTS assay (AID 1963592). Further: series mostly up to about 92 µM; nearly all actives have a fitted effect of over 50% in size. In outline:
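Cells (CHO, stable ADRB2 overexpression) incubated 18-20hr at 37C; compounds added from DMSO; agonist mix (1nM isoproterenol, 100uM IBMX, 25uM Ro-20-1724) added; 0.5hr RT; d2-cAMP and anti-cAMP-cryptate added; 1hr RT; 665/615 nm read.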

Experiment [13] deals with D(2) dopamine receptor (Homo sapiens) (UniProt P14416). As to the kind of experiment: Dopamine D2 receptor (DRD2) small molecule agonists, cell-based qHTS assay (AID 1963594). Further: nearly all actives have a fitted effect of over 35% in size. In outline: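 HEK293 cells stably expressing DRD2 were cultured 24 h at 37 C, then given Ro20-1724 (0.1 mM final) and compounds for 10 min at room temperature. NKH477 (200nM) was then added for 30 min. cAMP was read by HTRF.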
Sequence of D(2) dopamine receptor (Homo sapiens) (P14416 whole entry, looked up): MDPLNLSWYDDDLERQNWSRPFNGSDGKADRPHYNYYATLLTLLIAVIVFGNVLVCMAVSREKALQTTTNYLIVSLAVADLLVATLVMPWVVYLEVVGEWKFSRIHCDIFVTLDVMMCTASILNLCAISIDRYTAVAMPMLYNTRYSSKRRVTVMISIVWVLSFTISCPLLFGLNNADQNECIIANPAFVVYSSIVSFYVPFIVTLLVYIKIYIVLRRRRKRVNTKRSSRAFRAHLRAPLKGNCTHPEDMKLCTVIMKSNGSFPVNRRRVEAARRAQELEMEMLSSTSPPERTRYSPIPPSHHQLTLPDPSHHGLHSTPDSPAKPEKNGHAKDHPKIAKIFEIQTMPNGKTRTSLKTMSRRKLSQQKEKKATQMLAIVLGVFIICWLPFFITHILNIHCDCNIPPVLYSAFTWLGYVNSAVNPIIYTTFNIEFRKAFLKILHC

For experiment [14] the target is unchanged. As to the kind of experiment: Dopamine D2 receptor (DRD2) small molecule antagonists, cell-based qHTS assay (AID 1963595; active means well fitted inhibition curve with a large enough effect in the signal ratio in the repeat runs, with a control signal flat; the % refers to the signal ratio). The gist of the method: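 Antagonist mode in DRD2-HEK293 cells: after compound addition with 0.1 mM Ro20-1724, cells received quinpirole (12 nM) and NKH477 (200 nM) for 30 min at room temperature; HTRF cAMP read after 1 h detection.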

Experiment [15] concerns the target Muscarinic acetylcholine receptor M1 (Homo sapiens) (UniProt P11229). As to the kind of experiment: Cholinergic receptor muscarinic 1 (CHRM1) small molecule antagonists, cell-based qHTS assay (AID 1963588). Further: nearly all actives have a fitted effect of over 40% in size. In outline:
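CHRM1-CHO calcium-flux assay, antagonist mode. Cells were seeded 18 h, dye-loaded 1 h at 37 C and given compound for 5 min at RT, then acetylcholine was added at 50nM. FDSS fluorescence was read 3 min; 15 concentrations, three runs.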

The nature of experiment [16]: cAMP Responsive Elements (CRE) small molecule agonists, cell-based qHTS assay (AID 1963590). In outline: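 CRE-bla HEK 293T cells in DMEM with 10% dialyzed FBS, NEAA, pyruvate and 25 mM HEPES were plated 18 h at 37 C/5% CO2, then exposed to compounds in DMSO for 3 h before LiveBLAzer B/G FRET substrate addition.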
In experiment [17] the target is Beta-2 adrenergic receptor (Homo sapiens) (UniProt P07550). The experiment in a line: Adrenergic beta2 receptor (ADRB2) small molecule agonists, cell-based qHTS assay (AID 1963593).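 Further: CHO cells stably overexpressing human ADRB2.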 In outline: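 CHO cells stably over-expressing ADRB2 were plated overnight at 37C, then dosed with compounds plus a stimulation mix containing 100uM IBMX and 25uM Ro-20-1724 for 0.5hr at room temperature. cAMP was measured by HTRF competition, 1hr.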
Sequence of Beta-2 adrenergic receptor (Homo sapiens) (P07550 whole entry, looked up): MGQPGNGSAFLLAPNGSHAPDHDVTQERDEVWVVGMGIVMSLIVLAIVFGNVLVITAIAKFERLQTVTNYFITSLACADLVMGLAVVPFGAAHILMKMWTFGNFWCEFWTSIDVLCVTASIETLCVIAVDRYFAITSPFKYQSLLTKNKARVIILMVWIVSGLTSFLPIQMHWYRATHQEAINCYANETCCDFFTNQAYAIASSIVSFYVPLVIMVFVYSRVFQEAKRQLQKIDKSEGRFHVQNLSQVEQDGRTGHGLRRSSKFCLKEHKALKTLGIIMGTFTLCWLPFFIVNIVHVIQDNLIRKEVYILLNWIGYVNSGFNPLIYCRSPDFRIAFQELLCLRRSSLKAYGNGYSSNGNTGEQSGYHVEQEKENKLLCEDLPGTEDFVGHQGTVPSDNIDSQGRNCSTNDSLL
On the % scale 0 is the no-effect control and ±100 the full control effect.

Sequence of KiSS-1 receptor (Homo sapiens) (Q969F8 whole entry, looked up): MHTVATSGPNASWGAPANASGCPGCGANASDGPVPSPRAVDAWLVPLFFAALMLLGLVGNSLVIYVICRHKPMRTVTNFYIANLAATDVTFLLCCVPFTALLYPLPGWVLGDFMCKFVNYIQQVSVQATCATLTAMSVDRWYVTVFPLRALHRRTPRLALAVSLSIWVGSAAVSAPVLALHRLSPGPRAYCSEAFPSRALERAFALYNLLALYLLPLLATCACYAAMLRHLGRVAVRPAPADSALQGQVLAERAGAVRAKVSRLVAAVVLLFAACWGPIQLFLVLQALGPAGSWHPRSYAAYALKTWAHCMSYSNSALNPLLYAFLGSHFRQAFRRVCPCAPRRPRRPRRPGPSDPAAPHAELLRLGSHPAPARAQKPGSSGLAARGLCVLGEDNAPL
Sequence of Muscarinic acetylcholine receptor M1 (Homo sapiens) (P11229 whole entry, looked up): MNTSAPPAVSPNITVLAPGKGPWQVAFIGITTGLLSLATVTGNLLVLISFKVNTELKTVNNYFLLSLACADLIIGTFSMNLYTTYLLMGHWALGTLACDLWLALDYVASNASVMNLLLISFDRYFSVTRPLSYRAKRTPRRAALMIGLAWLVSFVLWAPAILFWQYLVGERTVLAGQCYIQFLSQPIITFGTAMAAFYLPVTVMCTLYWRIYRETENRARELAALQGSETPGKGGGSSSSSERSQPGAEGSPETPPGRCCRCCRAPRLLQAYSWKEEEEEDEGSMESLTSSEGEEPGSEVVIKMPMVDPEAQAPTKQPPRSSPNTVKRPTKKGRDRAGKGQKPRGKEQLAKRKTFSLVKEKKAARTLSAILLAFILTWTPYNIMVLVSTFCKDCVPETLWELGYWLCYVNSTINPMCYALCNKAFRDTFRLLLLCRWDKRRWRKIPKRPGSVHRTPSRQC
Sequence of 5-hydroxytryptamine receptor 2A (Homo sapiens) (P28223 whole entry, looked up): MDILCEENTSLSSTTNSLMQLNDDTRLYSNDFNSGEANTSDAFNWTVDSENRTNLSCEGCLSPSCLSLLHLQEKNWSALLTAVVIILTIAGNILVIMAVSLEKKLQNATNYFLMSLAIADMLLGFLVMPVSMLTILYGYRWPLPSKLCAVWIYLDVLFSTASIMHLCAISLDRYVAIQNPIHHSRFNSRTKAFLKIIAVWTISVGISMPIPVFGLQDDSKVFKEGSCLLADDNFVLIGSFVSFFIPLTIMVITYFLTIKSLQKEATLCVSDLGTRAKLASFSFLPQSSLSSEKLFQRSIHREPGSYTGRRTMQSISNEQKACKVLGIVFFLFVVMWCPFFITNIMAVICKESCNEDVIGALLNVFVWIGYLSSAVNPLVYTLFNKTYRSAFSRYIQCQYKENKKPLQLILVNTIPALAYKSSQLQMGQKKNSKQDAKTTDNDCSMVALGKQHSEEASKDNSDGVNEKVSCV

In the case of `CCC(Cl)CC(Cl)C(Cl)C(Cl)C(Cl)C(C)Cl` (stereo not drawn), the activity change, negative = cytotoxicity was 2.55% [at 19 µM] in experiment [1], -1.84% [at 13.5 µM] in experiment [5], -14% [at 13.5 µM] in [6] and -23.5% [at 13.5 µM] in experiment [7]. Moreover, in [2], the activity change was -1.19% [at 11.8 µM, hits give high values]. Also, the activation in [3] was -1.96% [at 15.8 µM]; in experiment [4], 0.622% [at 11.8 µM]; in [9], -1.32% [at 15.9 µM]; in experiment [10], -0.121% [at 15.8 µM]; in experiment [13], -1.17% [at 19 µM]. Besides, the activity, negative = inhibition in experiment [8] is -18.7% [at 12.7 µM]. In addition, the values for the activity change, negative = inhibition in [11], in experiment [12] and in experiment [14] were 6.46% [at 18.9 µM], -8.4% [at 19 µM] and -0.674% [at 18.9 µM], respectively.

On to `C=CC(C)(CCC=C(C)C)OC(=O)CC(C)C` (stereo not drawn), for which the Potency entry in experiment [1], in experiment [2], in experiment [3], in experiment [4], in [5] and in experiment [6] was “inactive” each time. Also, the Potency result in experiment [7], in [8], in experiment [15], in experiment [10], in experiment [16] and in experiment [11] was “inactive” in each case. Moreover, the Potency result in [13] and in [14] was “inactive” in each case.

As to `NC(=O)c1c(Cl)cccc1Cl`, the Potency result in experiment [1], in [2], in [3], in [4], in experiment [5] and in [6] was “inactive” each time. In addition, the Potency result in experiment [8], in [9], in experiment [15], in [10], in experiment [16] and in [12] was “inactive” in each case. For the same compound, the Potency result in [17], in [13] and in experiment [14] was “inactive” in each case.

As to `COP(=O)(OC)OC(c1ccc(Cl)cc1)P(=O)(OC)OC` (stereo not drawn), the Potency entry in experiment [1], in experiment [2], in [3], in [4], in experiment [5] and in experiment [6] was “inactive” throughout. For the same compound, the Potency entry in experiment [7], in experiment [8], in experiment [9], in [10], in experiment [16] and in [11] was “inactive” in each case. Further, in experiment [12], the Potency entry is “inactive”.

For the compound `CCCCCCC(C)Nc1ccc(Nc2ccccc2)cc1` (stereo not drawn), the Potency is 48.6 µM (active) in [1] and 40.8 µM (active) in experiment [5]. In addition, the Potency entry in [2], in experiment [3], in experiment [4], in [6], in experiment [8] and in experiment [15] was “inactive” throughout. Moreover, the Potency result in [10], in experiment [12] and in experiment [13] was “inactive” throughout.

As for `O=C1Cc2ccccc2N1c1c(Cl)cccc1Cl`, the Potency result in experiment [1], in experiment [2], in experiment [3], in experiment [4], in experiment [5] and in experiment [6] was “inactive” throughout. Also, the Potency result in [8], in experiment [15], in [10], in [12], in experiment [17] and in experiment [13] was “inactive” throughout. Further, the Potency entry in experiment [14] is “inactive”.

For `Cc1ccc(OC(=O)CC(C)C)cc1`, the Potency entry in experiment [1], in experiment [2], in [3], in [4], in experiment [5] and in [6] was “inactive” each time. For the same compound, the Potency result in experiment [8], in experiment [9], in [15], in experiment [10], in experiment [16] and in [11] was “inactive” in each case. For the same compound, the Potency entry in [12], in experiment [17] and in [14] was “inactive” each time.

As to `NC(=O)N(O)[C@@H]1COc2cc(OCc3ccccc3)ccc21`, the Potency entry in [1], in experiment [2], in experiment [3], in experiment [4], in experiment [5] and in [6] was “inactive” in each case. In addition, the Potency entry in experiment [8], in experiment [9], in [15], in [10], in [12] and in experiment [17] was “inactive” throughout. The Potency result in experiment [14] is “inactive”.

In the case of `NC[C@H]1O[C@H](O[C@H]2[C@H](O)[C@@H](O[C@H]3O[C@H](CO)[C@@H](O)[C@H](N)[C@H]3O)[C@H](N)C[C@@H]2N)[C@H](O)[C@@H](O)[C@@H]1O`, the activity change, negative = cytotoxicity in [1] is 2.11% [at 8.39 µM]; in [5] it was 4.31% [at 5.99 µM]; in experiment [6], 3.51% [at 5.99 µM]; in [7], 2.96% [at 5.99 µM]. Also, the activity change in [2] is -0.795% [at 5.22 µM, hits give high values]. The activation in [3] is 3.49% [at 6.97 µM]; in experiment [4] it was -1.23% [at 5.23 µM]; in experiment [13] it was 0% [at 8.39 µM]. Also, the activity change, negative = inhibition is 0.292% [at 8.39 µM] in experiment [12] and -3.37% [at 8.38 µM] in experiment [14].

Source of the values: PubChem BioAssay (Tox21).
